# Results: PubChem BioAssay AID720596 (The Scripps Research Institute Molecular Screening Center, 2013)
# The campaign covered roughly 370,000 compounds. About 1,600 (0.43%) were called active. Cut-off read from the data, not from the text of the source: active = inhibition above about 24%; inactive = the rest. The list comes from a sample in which actives are over-represented; it also holds similar structures and randomly drawn compounds.
# Target: Major prion protein (Homo sapiens) (UniProt P04156)
# Test: reduces human prion protein on the cell surface, primary screen, cell-based, TR-FRET (AID 720596); note: 0% = median of the test wells and 100% = reference compound wells
# Details: cell surface PrPC, TR-FRET read-out; at 13.8 µM; stronger effect = higher value
row,SMILES,inhibition
1,O=C(Nc1ccccc1Cl)/C(Cl)=C(\Cl)S(=O)c1ccccc1 (stereo unspecified),93.7% (active)
2,COc1ccc(/C=C/CN2CCCC(C(=O)c3cc(F)ccc3F)C2)cc1 (stereo unspecified),3.26% (inactive)
3,CC(C)(C)NC(=O)COc1ccc(CNc2ccc3[nH]c(=O)[nH]c3c2)cc1,-1.03% (inactive)
4,COc1ccc(-n2nnnc2SCc2nc(N)nc(N3CCOCC3)n2)cc1,2.17% (inactive)
5,COc1cc2[nH]c(=S)n(Cc3ccc(C)o3)c(=O)c2cc1OC,-2% (inactive)
6,Cc1cccc(NC(=O)c2cc3c(C)nn(-c4ccccc4)c3s2)c1,-2.71% (inactive)
7,CC1(c2ccc3ccccc3c2)NC(=O)NC1=O (stereo unspecified),9.52% (inactive)
8,COc1ccc(-c2c(C)cc3oc(=O)cc(-c4ccccc4)c3c2C)cc1C=O,4.67% (inactive)
9,CC(=O)N1c2ccc(S(=O)(=O)N3CCC(C(=O)NCc4ccc(F)cc4)CC3)cc2CC1C (stereo unspecified),-0.57% (inactive)
10,CCSc1nc(C)c(CCOc2cccc(C)c2)c(=O)[nH]1,4.37% (inactive)
11,O=C(Nc1ccc(F)cc1)Nc1nnc([C@H]2C[C@H](O)[C@@H](CO)O2)s1,1.64% (inactive)
12,COC(=O)c1ccc2nc(-c3cccc(Br)c3)c(Cc3ccc(OC)cc3C)n2c1,-3.29% (inactive)
13,CC(C)CCN1CCC(C)(NC(=O)c2ccccc2)C1=O (stereo unspecified),-6.7% (inactive)
14,CO[C@H]([C@H](C)/C=C/N(C)C=O)[C@@H](C)C(=O)CC[C@H](C)[C@H](O)[C@H](C)[C@H]1OC(=O)/C=C/C(C)=C/[C@H](O)[C@H](OC)C[C@@H]2C=CC[C@@H](C[C@H](OC)[C@@]3(CO3)[C@@H](OC)C[C@@H](OC)[C@@H]1C)O2,38% (active)
15,O=C(/C=C/c1cnc2ccccc2n1)NC1CCCCCC1,-28.9% (inactive)
16,N#Cc1c(-c2cccs2)nc(SCC(=O)c2ccc(Br)cc2)[nH]c1=O,49.9% (active)
17,O=C1CCCC2=C1C(c1cccs1)CC(=O)N2c1ccc(F)cc1 (stereo unspecified),0.75% (inactive)
18,CN(C)CCNC(=O)c1ccc(Cl)c2cc3ccccc3nc12,34.5% (active)
19,CCCC[C@H]1C2CC(OC(=O)NCc3ccccc3)C(C2)[C@H]2CCCCN21 (stereo partly specified),-9.6% (inactive)
20,COc1ccc2c(CC(=O)OCC(=O)Nc3ccccc3[N+](=O)[O-])coc2c1,-12.7% (inactive)
21,COc1ccc(S(=O)(=O)N2CCOCC2)cc1NC(=O)CSc1nnc(NC2CC2)s1,7.4% (inactive)
22,CC1(C)CC(=O)C2=C(C1)NCN(CCCN1CCOCC1)C2,-0.29% (inactive)
23,CCOC(=O)C1=CCC(c2ccc(F)cc2)N(S(=O)(=O)c2ccc(C)cc2)C1 (stereo unspecified),0.96% (inactive)

row,SMILES,inhibition
1,NC(=O)C1CCN(Cc2nc3c(Br)cc(Br)cc3c(=O)[nH]2)CC1,28.2% (active)
2,CCCCN(CC)C(=O)C1CCCN(S(=O)(=O)c2cccc3nsnc23)C1 (stereo unspecified),-27.1% (inactive)
3,O=C(CCS(=O)(=O)c1ccccc1)Nc1ccc(Cl)c(Cl)c1,4.48% (inactive)
4,N#Cc1c(-c2ccc(Cl)cc2)c2c([nH]c1=S)CCCC2,-2.9% (inactive)
5,N#Cc1ccccc1Sc1ccccc1C(=O)OCC(=O)NC1CCCCC1,-7.2% (inactive)
6,COC(=O)Cc1[nH]n(-c2nc3ccccc3s2)c(=O)c1C(C)=Nc1ccc(OC)cc1,32.6% (active)
7,CCCn1c(=S)[nH]c2ccc(C(F)(F)F)cc21,12.2% (inactive)
8,CC1CC1C(=O)OCC(=O)Nc1cccc(F)c1 (stereo unspecified),-3.56% (inactive)
9,Cc1sc2ncnc(SCC(=O)Nc3ccc(CN4CCCC4)cc3)c2c1C,33.7% (active)
10,C[C@H]1CN([C@@H](C)CO)C(=O)CCCn2cc(nn2)CO[C@@H]1CN(C)S(=O)(=O)c1cccs1,6.24% (inactive)
11,CC(=O)Nc1ccc(S(=O)(=O)NNC(=O)CCc2ccccc2)cc1,-0.14% (inactive)
12,O=C(Nc1ccc(N2CCN(C(=O)c3ccccc3)CC2)c(Cl)c1)c1cccnc1,26.1% (active)
13,O=C(N/C(=C\c1ccc(F)cc1)C(=O)N1CCCCCC1)c1ccccc1,-7.9% (inactive)
14,CC(=O)N1c2ccc(S(=O)(=O)N3CCCC(C(=O)NCc4ccc(Cl)cc4)C3)cc2CC1C (stereo unspecified),10.5% (inactive)
15,CC(=O)c1nc(N2C(=O)C3CC=C(C)CC3C2=O)sc1C (stereo unspecified),38.2% (active)
16,Cc1ccc(OC(=O)c2c(C)nn(-c3ccccc3)c2C)cc1,4.97% (inactive)
17,Cc1c(C)n2c(SCC(=O)N3CCCC3)nnc2[nH]c1=O,-1.9% (inactive)
18,CCOC(=O)C1CCN(C(=O)COc2cc(C)c(Br)c(C)c2)CC1,0.57% (inactive)
19,COc1ccc(NC(=O)COC(=O)CNC(=O)C2CCCCC2)cc1,31.5% (active)
20,Cc1ccc(Cc2cncc(O)c2)cc1S(=O)(=O)O,-7.2% (inactive)
21,Cc1ccc(-c2nc3ccccc3c(=O)n2-c2ccc(Br)cn2)cc1,0.03% (inactive)
22,CC12CN(Cc3ccccc3)CC(C)(CN(Cc3ccccc3)C1)C2=NO,-7.09% (inactive)
23,CC(=O)c1ccc(S(=O)(=O)N(C)CCCC(=O)N(C)Cc2ccccc2F)cc1,3.84% (inactive)
